{
  "source": "PubChem BioAssay",
  "note": "Unmarked numbers belong to inactive results.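 The calls were made as follows, unless noted: active = cell viability at or below a set limit in both duplicate runs, the limit being the all-compound median minus 4 SD (cut at about 23% in these data, passing the limit was not always enough); inconclusive = no clear call, values can overlap the other calls; inactive = the rest.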 Records with an inconclusive call do not appear.",
  "data": [
    {"experiment": "doxorubicin toxicity protection in MRP-1 cells – H69AR cells, CellTiter-Glo, duplicate, MRP-1 activator project, pilot screen (AID 807;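 active = viability increase at or above a cutoff of the median across tested compounds plus 3 SD, cut at about 8.5% in these data, passing the limit was not always enough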;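 also: compound pretreatment 18-22 h then 72 h combined with doxorubicin; 0% = doxorubicin alone and 100% = vehicle without doxorubicin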)", "conditions": "H69AR viability with doxorubicin, CellTiter-Glo luminescence; at 10 µM; active compounds read high", "units": {"viability increase": "%"}, "values": [
      {"compound": "COC(=O)c1ccccc1NC(=O)c1c(O)c2c([nH]c1=O)CCCC2", "viability increase": -5.62},
      {"compound": "COc1cccc(Nc2cc(C)nc3nc(C)nn23)c1", "viability increase": -1.69},
      {"compound": "COc1ccc(N2CSC3=C(C#N)C(c4cc(OC)c(OC)cc4OC)CC(=O)N3C2)c(OC)c1", "note": "(centres undefined)", "viability increase": -5.15},
      {"compound": "Cc1c(C(=O)NCc2cccnc2)sc2nc(-c3ccc(F)cc3)cn12", "viability increase": 0.45},
      {"compound": "COc1ccc(CC(=O)N2CC3(C)CC2CC(C)(C)C3)cc1OC", "note": "(centres undefined)", "viability increase": -2.91},
      {"compound": "CCC(CC)C(=O)Nc1cc(C)c2c(=O)oc3ccccc3c2n1", "viability increase": -5.01},
      {"compound": "CCOC(=O)N1CCN(CC(=O)Nc2cc(OCC)ccc2OCC)CC1", "viability increase": -6.22},
      {"compound": "Cc1ccc2c(CC(=O)Nc3nc(C)cs3)coc2c1", "viability increase": 0.52},
      {"compound": "O=C(Nc1ccccc1)N(CCc1ccncc1)C1CCCCC1", "viability increase": -2.85},
      {"compound": "COc1ccc(C2C(C(=O)NCC3CCCO3)c3cc(OC)c(OC)cc3C(=O)N2C)cc1OC", "note": "(centres undefined)", "viability increase": -1.75},
      {"compound": "Cc1cc(C)c(C#N)c(Nc2ccc3c(c2)OCCO3)n1", "viability increase": -1.17},
      {"compound": "O=C(Cn1ncc2c(=O)oc3ccccc3c21)N1CCC(N2CCCCC2)CC1", "viability increase": -1.31},
      {"compound": "CCCC(=O)Nc1nc2c(OC)ccc(OC)c2s1", "viability increase": -3.01},
      {"compound": "O=C(Nc1nccs1)C1CCCN(S(=O)(=O)c2cccc3cccnc23)C1", "note": "(centres undefined)", "viability increase": -1.85},
      {"compound": "Cc1c(N=c2c(=O)c3ccccc3c2=O)c(=O)n(-c2ccccc2)n1C", "viability increase": -4.43},
      {"compound": "CCOCCOC(=O)C1=C(C)NC2=C(C(=O)CC(c3cccs3)C2)C1c1ccsc1", "note": "(centres undefined)", "viability increase": -1.94},
      {"compound": "COc1ccc(CN2CCN(c3ncccn3)CC2)c(OC)c1", "viability increase": -1.8},
      {"compound": "Cc1cc(Nc2ccc(F)cc2Cl)n2nc(C)nc2n1", "viability increase": -0.59},
      {"compound": "COC(=O)C1C(=O)C=C(N2CCOCC2)CC1(C)C", "note": "(centres undefined)", "viability increase": -0.72},
      {"compound": "COc1ccc(S(=O)(=O)N2CCN(c3cccc(C)c3C)CC2)cc1", "viability increase": 1.83},
      {"compound": "O=C(Nc1ccccc1Cl)c1ccc2c(c1)N(Cc1ccc(F)cc1)C(=O)CS2=O", "note": "(centres undefined)", "viability increase": 1.1},
      {"compound": "CCOC(=O)c1cc2c(=O)n3cccc(C)c3nc2n(CCCOC)c1=NC(=O)c1cccnc1", "viability increase": -4.94},
      {"compound": "Cc1cccc(OCCCCCNCCO)c1", "viability increase": -0.72},
      {"compound": "COc1ccc(OC)c(Nc2cc(C)nc3nc(C)nn23)c1", "viability increase": -5.35}
    ]},
    {"experiment": "viability of HCT116 without oncogenic beta-catenin – human colon tumor cells, pilot screen (AID 823);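 also: 0% = wells killed by 20 µM Hyamine and 100% = untreated DMSO cell wells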", "conditions": "HCT116 beta-catenin knockout viability, CellTiter-Glo, 60 h; at 10 µM; active compounds read low", "units": {"viability": "%"}, "values": [
      {"compound": "COc1cc2c(cc1OC)C(C(=O)NC1CC1)C1c3ccccc3CCN1C2=O", "note": "(centres undefined)", "viability": 95.8},
      {"compound": "CCSc1nnc(Cn2c(=O)sc3ccccc32)n1C", "viability": 95.7},
      {"compound": "COC(=O)c1ccc(N2C(=O)CC(Sc3n[nH]c(C)n3)C2=O)cc1", "note": "(centres undefined)", "viability": 96.6},
      {"compound": "Cc1ccc(-c2noc(CSc3nnnn3-c3ccccc3)n2)cc1", "viability": 88.1},
      {"compound": "CC(=O)c1cccc(NC(=O)c2cc(C(C)C)on2)c1", "viability": 104},
      {"compound": "COc1ccc(CNC(=O)c2cc3c(C)nc4ccccc4c3o2)c(OC)c1", "viability": 74},
      {"compound": "CCn1cc(S(=O)(=O)CC(=O)Nc2ccc(C)cc2)c2ccccc21", "viability": 92.7},
      {"compound": "COc1ccc(S(=O)(=O)NCCN2CCOCC2)c2ccccc12", "viability": 101},
      {"compound": "Cn1c(=O)c2c(nc(NCCc3ccccc3)n2Cc2ccc(F)cc2)n(C)c1=O", "viability": 69.8},
      {"compound": "O=C(NCCc1cn2ccsc2n1)c1cccs1", "viability": 105},
      {"compound": "Cc1ccc2oc(=O)c3cnn(CC(=O)N(CCCN4CCOCC4)Cc4ccco4)c3c2c1", "viability": 93.2},
      {"compound": "Cc1ccccc1-c1noc(-c2cccs2)n1", "viability": 94},
      {"compound": "Cc1cc(S(=O)(=O)N2CCN(Cc3ccccc3)CC2)c(C)s1", "viability": 77.1},
      {"compound": "COc1ccc(OC)c(NC(=O)C2CCCN(S(=O)(=O)c3cccc4cccnc34)C2)c1", "note": "(centres undefined)", "viability": 87.3},
      {"compound": "CCC(C)N1C(=O)CCC1C(=O)NCc1ccc2c(c1)OCO2", "note": "(centres undefined)", "viability": 102},
      {"compound": "O=C(CCCOc1ccccc1)NCC1CCCO1", "note": "(centres undefined)", "viability": 96.5},
      {"compound": "COC(=O)c1ccccc1NC(=O)c1c(O)c2c([nH]c1=O)CCCC2", "viability": 88.3},
      {"compound": "COc1cccc(Nc2cc(C)nc3nc(C)nn23)c1", "viability": 108},
      {"compound": "COc1ccc(N2CSC3=C(C#N)C(c4cc(OC)c(OC)cc4OC)CC(=O)N3C2)c(OC)c1", "note": "(centres undefined)", "viability": 71.6},
      {"compound": "Cc1c(C(=O)NCc2cccnc2)sc2nc(-c3ccc(F)cc3)cn12", "viability": 77.3},
      {"compound": "COc1ccc(CC(=O)N2CC3(C)CC2CC(C)(C)C3)cc1OC", "note": "(centres undefined)", "viability": 92.7},
      {"compound": "CCC(CC)C(=O)Nc1cc(C)c2c(=O)oc3ccccc3c2n1", "viability": 62.5},
      {"compound": "CCOC(=O)N1CCN(CC(=O)Nc2cc(OCC)ccc2OCC)CC1", "viability": 91.2},
      {"compound": "Cc1ccc2c(CC(=O)Nc3nc(C)cs3)coc2c1", "viability": 76.5},
      {"compound": "O=C(Nc1ccccc1)N(CCc1ccncc1)C1CCCCC1", "viability": 97.4},
      {"compound": "COc1ccc(C2C(C(=O)NCC3CCCO3)c3cc(OC)c(OC)cc3C(=O)N2C)cc1OC", "note": "(centres undefined)", "viability": 92.4},
      {"compound": "Cc1cc(C)c(C#N)c(Nc2ccc3c(c2)OCCO3)n1", "viability": 97.6},
      {"compound": "O=C(Cn1ncc2c(=O)oc3ccccc3c21)N1CCC(N2CCCCC2)CC1", "viability": 99.5},
      {"compound": "CCCC(=O)Nc1nc2c(OC)ccc(OC)c2s1", "viability": 93.5},
      {"compound": "O=C(Nc1nccs1)C1CCCN(S(=O)(=O)c2cccc3cccnc23)C1", "note": "(centres undefined)", "viability": 71.2},
      {"compound": "Cc1c(N=c2c(=O)c3ccccc3c2=O)c(=O)n(-c2ccccc2)n1C", "viability": 95.2},
      {"compound": "CCOCCOC(=O)C1=C(C)NC2=C(C(=O)CC(c3cccs3)C2)C1c1ccsc1", "note": "(centres undefined)", "viability": 93.5},
      {"compound": "COc1ccc(CN2CCN(c3ncccn3)CC2)c(OC)c1", "viability": 94.5},
      {"compound": "Cc1cc(Nc2ccc(F)cc2Cl)n2nc(C)nc2n1", "viability": 109},
      {"compound": "COC(=O)C1C(=O)C=C(N2CCOCC2)CC1(C)C", "note": "(centres undefined)", "viability": 96.4},
      {"compound": "COc1ccc(S(=O)(=O)N2CCN(c3cccc(C)c3C)CC2)cc1", "viability": 97.9},
      {"compound": "O=C(Nc1ccccc1Cl)c1ccc2c(c1)N(Cc1ccc(F)cc1)C(=O)CS2=O", "note": "(centres undefined)", "viability": 83.3},
      {"compound": "CCOC(=O)c1cc2c(=O)n3cccc(C)c3nc2n(CCCOC)c1=NC(=O)c1cccnc1", "viability": 92.5},
      {"compound": "Cc1cccc(OCCCCCNCCO)c1", "viability": 98.6},
      {"compound": "COc1ccc(OC)c(Nc2cc(C)nc3nc(C)nn23)c1", "viability": 65.5}
    ]}
  ]
}
